According to PubChem BioAssay:
The source made the active and inactive calls. No rule for the calls is given here.

test: Brca1-Bard1 BiLC signal decrease – luminescence, single concentration, counter-screen for Mdm2/MdmX interaction inhibitor project, confirmation (AID 504668); settings: Brca1/Bard1 bimolecular luciferase complementation counterscreen, at 8 µM, hits give high values

| SMILES | inhibition |
| --- | --- |
| Cn1c(/C=C/c2ccc(Br)cc2)c([N+](=O)[O-])c(=O)n(C)c1=O | 23.9% (active) |
| CCCCC(=O)NC(c1ccc(N(C)C)cc1)c1ccc2cccnc2c1O (stereo not given) | 23.7% (active) |
| Cc1[nH]c(N=Nc2ccccc2)nc1N=Nc1ccccc1 | 24.1% (active) |
| Nc1nonc1-c1nc2ccccc2n1CC(=O)Nc1ccccc1 | 24.8% (active) |
| Oc1ccccc1/C=N/Nc1nccnc1Cl | 30.8% (active) |
| CC1CCN(S(=O)(=O)c2ccc(C(=O)Nc3nnc(-c4ccco4)o3)cc2)CC1 | 34.2% (active) |
| CC(C)[C@@H]1CC[C@@H](C)C[C@H]1OC(=O)C[n+]1cc(-c2ccc(Cl)cc2)n2c1CCCCC2 | 28.7% (active) |
| CN(CC(=O)Nc1ccccc1Cl)C(=O)COC(=O)c1nc(Cl)c(Cl)c(Cl)c1Cl | 30.8% (active) |
| CC(=O)c1ccc(Sc2nnnn2-c2ccccc2)c([N+](=O)[O-])c1 | 30.1% (active) |
| C#CCn1c(=NC(=O)c2ccc(S(=O)(=O)N3CCc4ccccc4C3)cc2)sc2cc(S(N)(=O)=O)ccc21 | 23% (active) |
| O=C(NC1CCCc2c1cnn2-c1ccccc1F)c1ccccn1 (stereo not given) | 28.6% (active) |
| O=C(CCl)Nc1cn(-c2ccccc2)nc1-c1ccc(F)cc1 | 32.9% (active) |
| COc1ccc(N/N=C/c2c(C(=O)O)ccc3ccccc23)cc1 | 24.1% (active) |
| Cn1nnnc1Sc1ncnc2scc(-c3ccccc3Br)c12 | 25% (active) |
| OC(CNCc1ccc(-c2ccccc2)cc1)c1ccccc1 (stereo not given) | 26.9% (active) |
| CC1CCN(CCCNC(=O)c2ccc3c(Cl)c4c(nc3c2)CCCC4)CC1 | 30.3% (active) |
| CCN(CC)S(=O)(=O)c1ccc2c(c1)C(=NO)c1cc(S(=O)(=O)N(CC)CC)ccc1-2 | 23.7% (active) |
| O=C(NNc1c2ccccc2nc2ccccc12)C(O)c1ccccc1 (stereo not given) | 34.4% (active) |
| O=C1N(c2ccccc2)C[C@@H]2C[C@@H](c3cc4ccccc4o3)N3CCC[C@@]123 | 35.1% (active) |
| CC(C)(C)c1ccc(OCC(=O)N/N=C/c2cc(Br)ccc2OC(=O)c2ccco2)cc1 | 27% (active) |

| SMILES | inhibition |
| --- | --- |
| CCC(C)Nc1nc(-c2ccccn2)nc2ccccc12 (stereo not given) | 29.2% (active) |
| O=C(c1ccc(S(=O)(=O)c2ccc(F)cc2)c([N+](=O)[O-])c1)N1CCCCCC1 | 30.1% (active) |
| O=C1Nc2cccnc2N(C(=O)CCl)c2ccccc21 | 31.2% (active) |
| Cc1conc1NC(c1cccs1)c1ccc2cccnc2c1O (stereo not given) | 31.8% (active) |
| O=C(Nc1ccc(Br)c(C(F)(F)F)c1)c1ccc(C(F)(F)F)cc1 | 28.7% (active) |
| CN(C)C1CCN(Cc2cc(COCc3ccccc3)c3cccnc3c2O)C1 (stereo not given) | 32.8% (active) |
| CCOC(=O)c1cnc(-n2nc(C)cc2C)nc1NNc1nc(-c2ccccc2)cc(-c2ccccc2)n1 | 25% (active) |
| Oc1ccc(Br)cc1CNc1cccc2cccnc12 | 25.6% (active) |
| O=C(NN=C(c1ccccc1)c1ccccn1)c1ccccc1 | 27.4% (active) |
| O=c1c2ccccc2nc(N/N=C/c2c(O)ccc3ccccc23)n1O | 35.9% (active) |
| CCN1CCN(CCNC(=O)c2ccc(/C=C3/Sc4ccccc4N(Cc4cccc(C)c4)C3=O)cc2)CC1 | 27.6% (active) |
| CC(C)(C)c1ccc(-c2nnc3sc(-c4ccccn4)nn23)cc1 | 30.2% (active) |
| C=CCn1c(O)c(N=NC(=S)Nc2cccc(C)c2)c2ccccc21 | 33.1% (active) |
| CCCCN(CC)CCNC(=O)c1cc2c(-c3ccc(Cl)cc3)nn(C)c2s1 | 31.2% (active) |
| CCC(=O)NC(c1ccc(C)cc1)c1cc(Cl)c2cccnc2c1O (stereo not given) | 23.8% (active) |
| COc1ccc(-c2oc3cc(OC)c(O)c(OC)c3c(=O)c2OC)cc1O | 28.4% (active) |
| Cc1sc2ncnc(N3CCC(C(=O)N(C)CC(=O)Nc4ccc(Cl)c(C(F)(F)F)c4)CC3)c2c1C | 29% (active) |
| CCN(CC)c1ccc(/C=N/NC(=O)c2c(Cl)cnn2C)c(O)c1 | 26.9% (active) |
| COC(=O)c1cccc(C23CC4(C2)[C@H](CN(Cc2ccc(C(F)(F)F)cc2)[C@@H]4c2ccccc2)C3c2ccc(C(F)(F)F)cc2)c1 (stereo not given in full) | 23.6% (active) |
| Cc1ccc(-c2csc(=Nc3cccnc3)n2CCCn2ccnc2)cc1C | 24.3% (active) |
